Measurements as given in the supplement of paper PMC7411054.
Counter-ions that a name gives are not always drawn.

Assays:
Settings in all cases: treatment time: 24 h
[1] = tested on: A549-ACTB-RAB5A; assay: phenotypically active (imaging signature differs from DMSO and reproducible) at any of 0.3-9 uM (binary (1 = active, 0 = inactive)); higher = active
How it was run: (§1)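 Phenotypic activity depended on meeting both a deviation and a reproducibility criterion. The fifteen gene-edited A549, HepG2 and WPMY1 reporter lines were treated at 0.3, 1, 3 or 9 µM for 24 h, four wells each, then imaged live with features normalised to solvent control wells. Deviation required ≥3 of 4 wells past the 95th percentile of control Euclidean distances, and reproducibility a median replicate Pearson correlation above the 95th percentile of non-replicates.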

[2] = tested on: A549-CANX-COX4; assay: as above
How it was run: as §1

[3] = tested on: A549-GM130-SQSTM1; assay: as above
How it was run: as §1

[4] = tested on: A549-TP53BP1-CLTA; assay: as above
How it was run: as §1

[5] = tested on: A549-TUBA1B-RELA; assay: as above
How it was run: as §1

[6] = tested on: HepG2-ACTB-RAB5A; assay: as above
How it was run: as §1

[7] = tested on: HepG2-CANX-COX4; assay: as above
How it was run: as §1

[8] = tested on: HepG2-GM130-SQSTM1; assay: as above
How it was run: as §1

[9] = tested on: HepG2-TP53BP1-CLTA; assay: as above
How it was run: as §1

[10] = tested on: HepG2-TUBA1B-RELA; assay: as above
How it was run: as §1

[11] = tested on: WPMY1-ACTB-RAB5A; assay: as above
How it was run: as §1

[12] = tested on: WPMY1-CANX-COX4; assay: as above
How it was run: as §1

[13] = tested on: WPMY1-GM130-SQSTM1; assay: as above
How it was run: as §1

[14] = tested on: WPMY1-TP53BP1-CLTA; assay: as above
How it was run: as §1

[15] = tested on: WPMY1-TUBA1B-RELA; assay: as above
How it was run: as §1

[16] = tested on: WPMY1-GM130-SQSTM1; assay: lowest phenotypically active concentration; higher = less potent
How it was run: as §1

[17] = tested on: HepG2-GM130-SQSTM1; assay: as above
How it was run: as §1

| SMILES | phenotypically active [1] | phenotypically active [2] | phenotypically active [3] | phenotypically active [4] | phenotypically active [5] | phenotypically active [6] | phenotypically active [7] | phenotypically active [8] | phenotypically active [9] | phenotypically active [10] | phenotypically active [11] | phenotypically active [12] | phenotypically active [13] | phenotypically active [14] | phenotypically active [15] | lowest phenotypically active concentration [16] | lowest phenotypically active concentration [17] |
| --- | --- | --- | --- | --- | --- | --- | --- | --- | --- | --- | --- | --- | --- | --- | --- | --- | --- |
| CC(C)C[C@H](NC(=O)OCC1c2ccccc2-c2ccccc21)C(=O)O | 0 (inactive) | 0 (inactive) | 0 (inactive) | 0 (inactive) | 0 (inactive) | 0 (inactive) | 0 (inactive) | 0 (inactive) | 0 (inactive) | 0 (inactive) | 1 (active) | 0 (inactive) | 0 (inactive) | 0 (inactive) | 0 (inactive) |  |  |
| Cn1cnc(N)c2ncnc1-2 [3-Methyladenine] | 0 (inactive) | 0 (inactive) | 0 (inactive) | 0 (inactive) | 0 (inactive) | 0 (inactive) | 0 (inactive) | 0 (inactive) | 0 (inactive) | 0 (inactive) | 1 (active) | 0 (inactive) | 0 (inactive) | 0 (inactive) | 0 (inactive) |  |  |
| c1ccc(-c2cnn3cc(-c4ccc(OCCN5CCOCC5)cc4)cnc23)cc1 | 0 (inactive) | 0 (inactive) | 0 (inactive) | 0 (inactive) | 0 (inactive) | 0 (inactive) | 0 (inactive) | 0 (inactive) | 0 (inactive) | 1 (active) | 0 (inactive) | 0 (inactive) | 0 (inactive) | 0 (inactive) | 0 (inactive) |  |  |
| COC(=O)C1=C(C)NC(C)=C(C(=O)OCCN(C)Cc2ccccc2)C1c1cccc([N+](=O)[O-])c1 (stereo unspecified) [nicardipine] | 0 (inactive) | 0 (inactive) | 0 (inactive) | 0 (inactive) | 0 (inactive) | 0 (inactive) | 0 (inactive) | 0 (inactive) | 0 (inactive) | 0 (inactive) | 0 (inactive) | 0 (inactive) | 1 (active) | 0 (inactive) | 0 (inactive) | 9 µM |  |
| Cc1cc2c(s1)Nc1ccccc1N=C2N1CCN(C)CC1 [Olanzapine] | 0 (inactive) | 0 (inactive) | 0 (inactive) | 0 (inactive) | 0 (inactive) | 0 (inactive) | 0 (inactive) | 0 (inactive) | 0 (inactive) | 1 (active) | 0 (inactive) | 0 (inactive) | 0 (inactive) | 0 (inactive) | 0 (inactive) |  |  |
| Cc1nc[nH]c1C1CCN(c2nc3cccc4c3n2CCC4=O)CC1 | 0 (inactive) | 0 (inactive) | 0 (inactive) | 0 (inactive) | 0 (inactive) | 0 (inactive) | 0 (inactive) | 0 (inactive) | 1 (active) | 0 (inactive) | 0 (inactive) | 0 (inactive) | 0 (inactive) | 0 (inactive) | 0 (inactive) |  |  |
| O=C1C=C(O)C(=O)c2ccccc21 [2-Hydroxy-[1,4]naphthoquinone] | 0 (inactive) | 0 (inactive) | 0 (inactive) | 0 (inactive) | 0 (inactive) | 0 (inactive) | 0 (inactive) | 0 (inactive) | 0 (inactive) | 0 (inactive) | 0 (inactive) | 0 (inactive) | 1 (active) | 0 (inactive) | 0 (inactive) | ≤ 0.3 µM |  |
| COc1ccc(C[C@@H]2c3cc(OC)c(OC)cc3CC[N@+]2(C)CCC(=O)OCCCCCOC(=O)CC[N@@+]2(C)CCc3cc(OC)c(OC)cc3[C@H]2Cc2ccc(OC)c(OC)c2)cc1OC [Cisatracurium besylate] | 0 (inactive) | 0 (inactive) | 0 (inactive) | 0 (inactive) | 0 (inactive) | 0 (inactive) | 0 (inactive) | 1 (active) | 0 (inactive) | 0 (inactive) | 0 (inactive) | 0 (inactive) | 1 (active) | 0 (inactive) | 0 (inactive) | 9 µM | 9 µM |
| O=C1CCc2ccc(OCCCCN3CCN(c4cccc(Cl)c4Cl)CC3)cc2N1 [aripiprazole] | 0 (inactive) | 0 (inactive) | 0 (inactive) | 0 (inactive) | 0 (inactive) | 0 (inactive) | 0 (inactive) | 0 (inactive) | 0 (inactive) | 0 (inactive) | 0 (inactive) | 0 (inactive) | 1 (active) | 0 (inactive) | 0 (inactive) | ≤ 0.3 µM |  |
| COC(=O)[C@H]1[C@H]2C[C@H]3c4[nH]c5ccccc5c4CCN3C[C@H]2CC[C@@H]1O [Rauwolscine hydrochloride] | 0 (inactive) | 0 (inactive) | 0 (inactive) | 0 (inactive) | 0 (inactive) | 0 (inactive) | 0 (inactive) | 0 (inactive) | 0 (inactive) | 0 (inactive) | 0 (inactive) | 0 (inactive) | 1 (active) | 0 (inactive) | 0 (inactive) | 3 µM |  |
| CCOc1ccc2nc(S(N)(=O)=O)sc2c1 [ethoxzolamide] | 0 (inactive) | 0 (inactive) | 0 (inactive) | 0 (inactive) | 0 (inactive) | 0 (inactive) | 0 (inactive) | 1 (active) | 0 (inactive) | 0 (inactive) | 0 (inactive) | 0 (inactive) | 0 (inactive) | 0 (inactive) | 0 (inactive) |  | 9 µM |
| COC(=O)[C@@H]1[C@H]2C[C@H]3c4[nH]c5ccccc5c4CCN3C[C@@H]2CC[C@@H]1O [Yohimbine hydrochloride] | 0 (inactive) | 0 (inactive) | 0 (inactive) | 0 (inactive) | 0 (inactive) | 0 (inactive) | 0 (inactive) | 0 (inactive) | 0 (inactive) | 0 (inactive) | 0 (inactive) | 0 (inactive) | 1 (active) | 0 (inactive) | 0 (inactive) | 9 µM |  |
| O=C(O)[C@H]1O[C@@H](Oc2cc3oc(-c4ccccc4)cc(=O)c3c(O)c2O)[C@H](O)[C@@H](O)[C@@H]1O [Baicalin] | 0 (inactive) | 0 (inactive) | 0 (inactive) | 0 (inactive) | 0 (inactive) | 0 (inactive) | 0 (inactive) | 0 (inactive) | 0 (inactive) | 0 (inactive) | 0 (inactive) | 0 (inactive) | 1 (active) | 0 (inactive) | 0 (inactive) | 3 µM |  |
| C#CCN[C@@H]1CCc2ccccc21 [rasagiline] | 0 (inactive) | 0 (inactive) | 0 (inactive) | 0 (inactive) | 0 (inactive) | 0 (inactive) | 0 (inactive) | 0 (inactive) | 1 (active) | 1 (active) | 0 (inactive) | 0 (inactive) | 1 (active) | 1 (active) | 0 (inactive) | 9 µM |  |
| Cc1cccc(CCN2CCC(C(=O)c3ccc(NS(C)(=O)=O)cc3)CC2)n1 | 0 (inactive) | 0 (inactive) | 0 (inactive) | 0 (inactive) | 0 (inactive) | 0 (inactive) | 0 (inactive) | 0 (inactive) | 0 (inactive) | 0 (inactive) | 0 (inactive) | 0 (inactive) | 1 (active) | 0 (inactive) | 0 (inactive) | 3 µM |  |
